Structures are written as SMILES. About 83,000 compounds went through this panel and 20% of them were active in at least one assay; those are over-represented in the sample as a whole.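 The endpoint reported here, percent growth, reads 100 for growth as untreated, 0 for no net growth and -100 for all cells dead.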 Unmarked numbers belong to inactive results. The source made the active and inactive calls. How the source made its calls: active means growth percent below 10; inactive means the rest.

Experiment in all cases: NCI-60 one-dose screen, 48 h (100 = growth as untreated, 0 = no growth, -100 = all killed)
Common to all, as to details: 10 µM unless noted

For assay [1], the system named is SK-MEL-2 melanoma.
The test system of assay [2] is EKVX NSCLC.
Assay [3] deals with SN12C renal.
Assay [4] deals with UO-31 renal.
Assay [5] has as its system TK-10 renal.
For assay [6], the system named is ACHN renal.
For assay [7], the system named is CAKI-1 renal.
Assay [8] has as its system A498 renal.
Assay [9] relates to CCRF-CEM leukemia.
The test system of assay [10] is MOLT-4 leukemia.
Assay [11] has as its system SR leukemia.
In assay [12] the test system is RPMI-8226 leukemia.
In assay [13] the test system is OVCAR-8 ovarian.
For assay [14], the system named is OVCAR-5 ovarian.
Assay [15] deals with OVCAR-4 ovarian.
Assay [16] deals with SK-OV-3 ovarian.
In assay [17] the test system is IGROV1 ovarian.
The test system of assay [18] is OVCAR-3 ovarian.
The subject of assay [19] is HS 578T breast.
Assay [20] concerns NCI/ADR-RES ovarian.

As to `CC(C)CCc1nc2ccc(NCc3ccc(OCCN4CCC(C)CC4)cc3)cc2[nH]1`, the growth in [1] is 110%; in [2] it was 78.5%; in assay [3], 69.9%; in [4], 57.4%; in [5], 111%; in [6], 97.3%. In addition, the growth was 64.8% in assay [7]; 79.3% in assay [8]; 67.3% in [9]; 62.3% in assay [10]; 14.2% in assay [11]; 68.6% in assay [12]. In addition, the growth is 96.6% in assay [13]; 95% in assay [14]; 80.6% in [15]; 102% in assay [16]; 79.3% in [17]; 71.9% in assay [18]. In addition, the figures for the growth in assay [19] and in [20] were 84.3% and 97%, respectively.

Take `CCOC(=O)c1c(Nc2nc3ccccc3s2)sc2c1CCC(=O)C2`: the growth in [1] was 103%; in [2], 42.8%; in [3], 36.8%; in assay [4], 52.7%; in assay [5], 29.1%; in assay [6], 29.9%. Besides, the growth is 42.8% in assay [7]; 59.1% in [8]; 16.9% in assay [9]; 20.8% in assay [10]; 0.365% (active) in assay [11]; 12.7% in [12]. The growth in [13] was 27.2%; in assay [14], 86.7%; in assay [15] it was 8.06% (active); in [16], 99.5%; in assay [17], 44.7%; in assay [18], 49.7%. The growth was 41.1% in [19] and 87.3% in assay [20].

Consider `COc1cccc(NC(=O)c2sc3nc(C)c(C(=O)c4ccccc4)cc3c2N)c1`, for which the growth is 93.7% in [1]; 69.1% in [2]; 94.4% in [3]; 93% in assay [4]; 102% in assay [5]; 96.6% in [6]. In addition, the growth is 63.2% in assay [7]; -2.09% (active) in assay [8]; 99% in assay [9]; 115% in assay [10]; 45.4% in [11]; 94.5% in assay [12]. Moreover, the growth was 98.8% in assay [13]; 97.5% in assay [14]; 87.9% in assay [15]; 41% in assay [16]; 91.7% in assay [17]; 92.9% in assay [18]. For the same compound, the results for the growth in assay [19] and in assay [20] were 72.9% and 98.1%, respectively.

On to `C=CCn1c(SCC(=O)Nc2ccc(C(=O)/C=C/c3ccc(Cl)cc3)cc2)nnc1-c1ccc(Cl)c(Cl)c1`, for which the growth was 76.6% in assay [1]; 79.7% in assay [2]; 82.3% in assay [3]; 54.4% in assay [4]; 86.2% in assay [5]; 87.7% in assay [6]. Moreover, the growth was 63.5% in assay [7]; 83.9% in assay [8]; 52.9% in assay [9]; 45.5% in [10]; 57% in [11]; -34.5% (active) in assay [12]. For the same compound, the growth in [13] was 75.6%; in assay [14], 90.5%; in assay [15], 86.7%; in [16] it was 85.7%; in [17], 76.4%; in [18] it was 83.8%. The results for the growth in [19] and in [20] were 90.8% and 83.9%, respectively.

With `COc1ccc(Nc2nc(Nc3cc(C)[nH]n3)c3cc(OC)c(OC)cc3n2)cc1`, the growth was -68.6% [20 µM] (active) in assay [1]; -79.5% [20 µM] (active) in [2]; -90.4% [20 µM] (active) in assay [3]; -100% [20 µM] (active) in [4]; -86.6% [20 µM] (active) in assay [5]; -100% [20 µM] (active) in assay [6]. Besides, the growth in assay [7] is -100% [20 µM] (active); in [8] it was -98.7% [20 µM] (active); in assay [9], -38.9% [20 µM] (active); in [10], -57.1% [20 µM] (active); in assay [11], 0.87% [20 µM] (active); in [12], -50.4% [20 µM] (active). In addition, the growth is -31.2% [20 µM] (active) in assay [13]; -98% [20 µM] (active) in [14]; -83.9% [20 µM] (active) in assay [15]; -96.2% [20 µM] (active) in assay [16]; -88.8% [20 µM] (active) in assay [17]; -63.1% [20 µM] (active) in assay [18]. The growth in assay [19] is -63.1% [20 µM] (active); in [20], -63.7% [20 µM] (active).

As to `CN(C)C(=O)OCc1ccc2c(Cl)cc(Cl)c(O)c2n1`, the growth in assay [1] was 50.1%; in [2] it was 30.5%; in assay [3] it was 36.6%; in [4], 27.2%; in [5], 64.2%; in assay [6] it was 27.2%. Besides, the growth is 18.6% in assay [7]; 68% in assay [8]; 23% in assay [9]; 22.1% in [10]; 34.3% in [11]; 34.7% in [12]. For the same compound, the growth in assay [13] is 22.6%; in assay [14], 77.4%; in assay [15], 20.8%; in [16], 50.1%; in [17], 40.9%; in assay [18], 30.6%. The growth is 71.8% in [19] and 14.8% in assay [20].

With `CCCc1cc(CCC)n2nc(N)nc2n1`, the growth was 128% in assay [1]; 115% in assay [2]; 101% in assay [3]; 129% in assay [4]; 114% in [5]; 101% in assay [6]. The growth in [7] is 95.3%; in [8] it was 96%; in assay [9], 93.1%; in [10] it was 94.8%; in [11] it was 109%; in [12], 104%. The growth in assay [13] is 106%; in [14], 98.8%; in assay [15], 116%; in assay [16] it was 105%; in assay [17], 126%; in assay [18], 121%. In addition, the growth was 103% in [19] and 109% in [20].
